Values joined by “and” are separate entries in the source; they are usually repeats but may differ in a detail not shown here. Identical values can stand only once. Among all 5,500 compounds or so, about 2,000 (36%) were called active. About 18% were inconclusive and are not listed. No stated cut-off is given here; in the data, active means normalized growth mostly below about 0.91 (no sharp cut-off); inconclusive means no clear call, values can overlap the other calls; inactive means mostly above about 0.92. The list shows a part of the results.
Test: chemical genetic growth profiling, strain panel (AID 1159580);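 further: tested at 20 µM; growth read once vehicle control cultures reached saturation at 30 °C; 1 = growth at the plate median or of vehicle wells; lower values mean less growth of the strain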
Details: S. cerevisiae deletion strains, growth OD

Measured: normalized growth

CC(=O)OC1CCC2(C)C3CC(=O)C4(C)C(CC5OC6(CCC(C)CO6)[C@@H](C)C54)C3CC[C@H]2C1 (stereo not given in full)
inactive: locus YAL013W, strain DEP1, hits give low values 0.982 | locus YAL021C, strain ccr4, hits give low values 0.987 | locus YAL026C, strain drs2, hits give low values 0.991 | locus YAL030W, strain snc1, hits give low values 0.981 | locus YBL061C, strain skt5, hits give low values 0.982 | locus YBR009C, strain hhf1, hits give low values 0.991 | locus YBR021W, strain FUR4, hits give low values 1.07 | locus YBR023C, strain chs3, hits give low values 0.994 | locus YBR171W, strain sec66, hits give low values 0.984 | locus YBR229C, strain ROT2, hits give low values 0.99 | locus YBR231C, strain swc5, hits give low values 1.01 | locus YBR279W, strain paf1, hits give low values 0.987 | locus YCL011C, strain gbp2, hits give low values 0.979 | locus YCL016C, strain dcc1, hits give low values 0.98 | locus YCL029C, strain bik1, hits give low values 0.963 | locus YCL069W, strain vba3, hits give low values 1.01 | locus YCR088W, strain abp1, hits give low values 0.994 | locus YDL005C, strain med2, hits give low values 0.975 | locus YDL035C, strain GPR1, hits give low values 1.01 | locus YDL040C, strain nat1, hits give low values 0.99 | locus YDL074C, strain BRE1, hits give low values 0.983 | locus YDL101C, strain DUN1, hits give low values 0.992 | locus YDL185W, strain tfp1, hits give low values 0.952 | locus YDL192W, strain arf1, hits give low values 0.986 | locus YDR001C, strain nth1, hits give low values 0.988 | locus YDR069C, strain doa4, hits give low values 0.968 | locus YDR101C, strain arx1, hits give low values 1 | locus YDR137W, strain rgp1, hits give low values 0.973 | locus YDR159W, strain sac3, hits give low values 1.03 | locus YDR162C, strain NBP2, hits give low values 0.972 | locus YDR195W, strain ref2 0.942 | locus YDR297W, strain sur2, hits give low values 0.978 | locus YDR318W, strain mcm21, hits give low values 0.996 | locus YDR334W, strain swr1, hits give low values 0.985 | locus YDR335W, strain msn5, hits give low values 0.978 | locus YDR388W, hits give low values 0.978 | locus YDR392W, strain spt3, hits give low values 1.01 | locus YDR502C, strain sam2, hits give low values 0.971 | locus YEL003W, strain gim4, hits give low values 0.986 | locus YEL037C, strain rad23, hits give low values 0.998 | locus YEL061C, strain CIN8 (second series), hits give low values 0.999 | locus YER015W, strain faa2, hits give low values 0.988 | locus YER016W, strain bim1, hits give low values 0.96 | locus YER110C, hits give low values 0.97 | locus YER111C, strain swi4, hits give low values 0.995 | locus YER155C, strain BEM2 (second series), hits give low values 0.999 | locus YER155C, strain BEM2, hits give low values 1.01 | locus YER167W, strain BCK2, hits give low values 1.01 | locus YFR010W, strain ubp6, hits give low values 1 | locus YGL078C, strain dbp3, hits give low values 0.988 | locus YGL086W, strain mad1, hits give low values 0.993 | locus YGL167C, strain pmr1, hits give low values 0.99 | locus YGL173C, strain kem1, hits give low values 1.01 | locus YGL227W, strain vid30, hits give low values 0.974 | locus YGL240W, strain doc1, hits give low values 0.98 | locus YGL248W, strain PDE1, hits give low values 0.991 | locus YGL253W, strain hxk2, hits give low values 0.976 | locus YGR078C, strain PAC10, hits give low values 0.986 | locus YGR135W, strain pre9, hits give low values 0.977 | locus YGR252W, strain gcn5, hits give low values 0.986 | locus YHR013C, strain ard1, hits give low values 0.957 | locus YHR027C, strain rpn1, hits give low values 0.982 | locus YHR030C, strain SLT2, hits give low values 0.977 | locus YHR079C, strain IRE1 (second series), hits give low values 0.987 | locus YHR079C, strain IRE1, hits give low values 1.01 | locus YHR094C, strain hxt1, hits give low values 0.975 | locus YHR129C, strain ARP1, hits give low values 0.982 | locus YHR142W, strain chs7, hits give low values 0.955 | locus YHR200W, strain rpn10, hits give low values 0.993 | locus YIL066C, strain RNR3, hits give low values 0.988 | locus YIL073C, strain SPO22, hits give low values 0.931 | locus YIL125W, strain kgd1, hits give low values 0.974 | locus YIR030C, strain dcg1, hits give low values 0.988 | locus YJL092W, strain hpr5, hits give low values 0.985 | locus YJL095W, strain BCK1 (second series), hits give low values 0.981 | locus YJL095W, strain BCK1, hits give low values 0.962 and 1 | locus YJL115W, strain asf1, hits give low values 0.958 | locus YJL129C, strain trk1, hits give low values 0.969 | locus YJL134W, strain LCB3, hits give low values 0.99 | locus YJL154C, strain vps35, hits give low values 0.986 | locus YJL164C, strain tpk1, hits give low values 0.993 | locus YJL166W, strain qcr8, hits give low values 0.965 | locus YJL168C, strain set2, hits give low values 0.983 | locus YJL187C, strain SWE1 (second series), hits give low values 0.977 | locus YJR066W, strain TOR1, hits give low values 0.934 | locus YJR075W, strain HOC1, hits give low values 0.988 | locus YKL009W, strain mrt4, hits give low values 0.983 | locus YKL068W, hits give low values 0.981 | locus YKL085W, strain MDH1 (second series), hits give low values 0.988 | locus YKL085W, strain MDH1, hits give low values 0.988 | locus YKL160W, strain elf1, hits give low values 0.964 | locus YKR001C, strain vps1, hits give low values 0.992 | locus YKR026C, strain gcn3, hits give low values 1 | locus YKR091W, strain srl3, hits give low values 0.964 | locus YLL001W, strain dnm1, hits give low values 1.01 | locus YLL026W, hits give low values 0.977 | locus YLL041C, strain sdh2, hits give low values 0.992 | locus YLR027C, strain aat2, hits give low values 0.965 | locus YLR039C, strain RIC1, hits give low values 0.994 | locus YLR058C, strain SHM2, hits give low values 0.982 | locus YLR102C, strain apc9, hits give low values 0.972 | locus YLR113W, strain HOG1, hits give low values 0.976 | locus YLR221C, strain rsa3, hits give low values 1.01 | locus YLR258W, strain gsy2, hits give low values 0.961 | locus YLR262C, strain YPT6 (second series), hits give low values 0.974 | locus YLR268W, strain sec22, hits give low values 0.984 | locus YLR320W, strain mms22, hits give low values 1.03 | locus YLR342W, strain FKS1 (second series), hits give low values 1.03 | locus YLR342W, strain FKS1, hits give low values 0.975 | locus YLR357W, strain rsc2, hits give low values 0.964 | locus YLR370C, strain arc18, hits give low values 0.973 | locus YLR371W, strain rom2, hits give low values 0.992 | locus YLR384C, strain iki3, hits give low values 0.983 | locus YLR418C, strain cdc73, hits give low values 1.02 | locus YML016C, strain PPZ1, hits give low values 1.01 | locus YML032C, strain rad52, hits give low values 0.996 | locus YML120C, strain ndi1, hits give low values 0.989 | locus YML124C, strain tub3, hits give low values 0.982 | locus YMR058W, strain fet3, hits give low values 0.979 | locus YMR078C, strain ctf18, hits give low values 0.986 | locus YMR125W, strain sto1, hits give low values 0.986 | locus YMR129W, hits give low values 0.975 | locus YMR205C, strain PFK2, hits give low values 1 | locus YMR223W, strain ubp8, hits give low values 0.981 | locus YMR231W, strain pep5, hits give low values 0.989 | locus YMR263W, strain SAP30, hits give low values 0.979 | locus YMR307W, strain GAS1, hits give low values 1.06 | locus YNL067W, strain RPL9B, hits give low values 0.967 | locus YNL071W, strain lat1, hits give low values 1 | locus YNL153C, strain GIM3, hits give low values 0.973 | locus YNL183C, strain NPR1, hits give low values 0.956 | locus YNL209W, strain ssb2, hits give low values 1 | locus YNL233W, strain BNI4, hits give low values 0.989 | locus YNL248C, strain rpa49, hits give low values 0.955 | locus YNL250W, strain rad50, hits give low values 0.969 | locus YNL271C, strain bni1, hits give low values 0.994 | locus YNL298W, strain CLA4, hits give low values 0.973 | locus YNL307C, strain MCK1, hits give low values 0.974 | locus YNL322C, strain KRE1 (second series), hits give low values 0.98 | locus YNR049C, strain mso1, hits give low values 0.966 | locus YNR052C, strain pop2, hits give low values 0.976 | locus YOL006C, strain TOP1, hits give low values 1.06 | locus YOL012C, strain htz1 0.635 | locus YOL147C, strain pex11, hits give low values 0.965 | locus YOR001W, strain rrp6, hits give low values 1.03 | locus YOR061W, strain CKA2, hits give low values 0.997 | locus YOR069W, strain VPS5, hits give low values 0.99 | locus YOR070C, strain gyp1, hits give low values 0.993 | locus YOR080W, strain dia2, hits give low values 0.974 | locus YOR083W, strain WHI5, hits give low values 0.974 | locus YOR106W, strain vam3, hits give low values 0.963 | locus YOR136W, strain idh2, hits give low values 0.981 | locus YOR144C, strain elg1, hits give low values 0.982 | locus YOR184W, strain ser1, hits give low values 1.01 | locus YOR231W, strain MKK1, hits give low values 0.988 | locus YOR265W, strain rbl2, hits give low values 0.968 | locus YOR270C, strain vph1, hits give low values 0.999 | locus YOR290C, strain snf2, hits give low values 0.96 | locus YOR316C, strain cot1, hits give low values 0.97 | locus YPL051W, strain arl3, hits give low values 0.977 | locus YPL078C, strain atp4, hits give low values 0.979 | locus YPL106C, strain sse1, hits give low values 0.986 | locus YPL240C, strain hsp82, hits give low values 0.982 | locus YPL241C, strain CIN2, hits give low values 0.994 | locus YPL256C, strain CLN2, hits give low values 0.993 | locus YPR119W, strain clb2, hits give low values 0.995 | locus YPR141C, strain kar3, hits give low values 0.97 | locus YPR163C, strain tif3, hits give low values 0.962 | locus YPR167C, strain met16, hits give low values 0.988 | strain wtn01, hits give low values 0.985

Reference: PubChem BioAssay AID1159580 (chemical genetic matrix, 2015)
